The list is not random: actives were taken first. Their share in the collection is about 6.1%.
D1 PAM: enhances dopamine response at the human D1 receptor | P21728 | HEK293 TREx D1 cells, calcium flux, dopamine EC20 potentiation | potentiation, % at 10 µM | 360,000 tested, 0.036% active; in the data active means potentiation above about 30%
Target sequence (P21728 whole entry, looked up): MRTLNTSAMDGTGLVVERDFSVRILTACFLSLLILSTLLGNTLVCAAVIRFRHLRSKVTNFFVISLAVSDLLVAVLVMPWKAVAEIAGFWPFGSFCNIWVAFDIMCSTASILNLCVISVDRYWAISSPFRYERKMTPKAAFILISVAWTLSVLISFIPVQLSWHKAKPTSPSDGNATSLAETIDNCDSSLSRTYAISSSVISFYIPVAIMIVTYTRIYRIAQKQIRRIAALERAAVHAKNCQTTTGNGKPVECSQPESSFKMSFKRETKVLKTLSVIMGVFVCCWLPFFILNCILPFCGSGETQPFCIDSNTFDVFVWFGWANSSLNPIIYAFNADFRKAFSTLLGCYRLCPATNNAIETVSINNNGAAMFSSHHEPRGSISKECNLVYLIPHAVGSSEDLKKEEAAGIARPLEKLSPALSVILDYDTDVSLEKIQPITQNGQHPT
D1 ag: activates the human D1 dopamine receptor. P21728. HEK293 T-REx D1 cells, calcium flux, agonist mode. activation, % at 2 µM. 360,000 tested, 1% active. AID 504660; in the data active means activation above about 30%
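Tetracycline-induced HEK293 TREx D1 cells, force-coupled to calcium signalling, were dye-loaded with a no-wash calcium kit. Compound was pin-added after a 10 s baseline. Fluorescence was read kinetically at 1 cycle/s for 180 s, with calcium rises flagged as agonism.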
DRD3 antagonist: D3 dopamine receptor (human) antagonism. P35462. D3R cells, DiscoveRx beta-arrestin luminescence, antagonist mode; stronger effect = lower value. max response, negative = inhibition, %. 360,000 tested, 2.5% active. AID 652054; in the data active means max response below about -50%
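Cells expressing the human receptor were seeded at 1500 cells/well, incubated overnight at 37 degrees C in 5% CO2, then exposed to library compounds with dopamine controls for 90 minutes at 37 degrees C before luminescent detection.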
D3 ag: agonists of human D3 dopamine receptor; 410,000 tested, 0.58% active; D3R DiscoveRx beta-arrestin cells, luminescence, 90 min; max activation, %; P35462; AID 652048; in the data active means max activation above about 30%
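Agonist-mode cell screen: cells plated at 1500/well and incubated overnight at 37 °C, then exposed to library compounds for 90 min at 37 °C. Detection reagent was added for 30–60 min at room temperature, and luminescence was read.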
ERG Ets-DNA blk: blocks human ERG Ets domain binding to DNA; fluorescence polarization, His-ERG Ets domain / labelled DNA; 370,000 tested, 0.028% active; Potency, µM (doses to about 76.9 µM), most hits filed as inhibitors; active means well fitted inhibition curve with a large enough effect in the polarisation, with a control signal flat; the % refers to the polarisation;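 further: polarization taken with two DNA probes labelled with fluorescein and Texas red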
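His-tagged ERG Ets domain (1 uM in the protein solution; 300mM KCl, 50mM Tris-HCl, 1mM EDTA, 1mM DTT, pH 7.5) received compound, then a probe mix of 5 nM fluorescein-DNA and 100nM Texas-615-DNA. Fluorescence polarization was read for both dyes.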
D1 antagonist: antagonists of human D1 dopamine receptor. P21728. HEK293 TREx D1 cells, calcium flux, dopamine EC80; stronger effect = lower value. activity change, negative = inhibition, % at 10 µM. 360,000 tested, 3.2% active. AID 504652; in the data active means activity change below about -30%
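Tetracycline-induced HEK293 Trex D1 cells, force-coupled to calcium, dye-loaded; compounds added and read 180 s, then EC80 dopamine added and calcium flux tracked kinetically another 180 s.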
Numbers stand for hits; n = inactive; u = inconclusive; x = not tested or not shown; ! = not confirmed by another sample.

SMILES	D1 PAM	D1 ag	DRD3 antagonist	D3 ag	ERG Ets-DNA blk	D1 antagonist
C=C(C)C1CC=C(CN2CCN(Cc3ccccc3)CC2)CC1 (stereo not drawn)	n	n	-57	n	n	n
COC(=O)c1c(NC(=O)c2ccc(Br)s2)sc2c1CCC2	n	n	n	30	n	n
O=C(NCc1ccco1)c1csc2c1CCCCC2	n	n	n	n	x	-33
CCN(CC)CCCn1c(C)cc2c(c1=O)C(c1cccc(Cl)c1)C(C#N)=C(N)O2 (stereo not drawn)	n	n	n	n	n	n
CCC(c1nc2ccccc2[nH]1)n1c(-c2cccnc2)nc2ccccc21 (stereo not drawn)	x	x	n	n	x	x
Cc1ncc([N+](=O)[O-])n1CCOC(=O)NC(Nc1ccc(F)cc1)C(Cl)(Cl)Cl (stereo not drawn)	n	n	n	n	n	n
O=C(NCc1ccccc1)/C(=C/c1cccc([N+](=O)[O-])c1)NC(=O)c1ccco1	x	n	n	n	n	n
CCOc1ccc(-c2noc(CCCC(=O)NCC3CCCO3)n2)cc1OC (stereo not drawn)	n	n	n	n	n	n
O=C(CCC(=O)N1CCN(c2ccccc2F)CC1)c1ccc(Cl)s1	x	x	n	n	n	x
Nc1ccc2nc3c(=O)n(CCc4ccccc4)c(=O)[nH]c3nc2c1	n	435	n	n	u	n
Oc1ccc(/C(Cc2ccccn2)=N\Nc2ccccc2)c(O)c1	n	n	n	n	n	n
O=C(N/N=C/C1CCCCC1)c1ccccc1-n1cccc1	n	n	n	36	n	n
CCOC(=O)C1CCCN(S(=O)(=O)c2ccc3c(c2)CCCN3C(C)=O)C1 (stereo not drawn)	n	n	x	n	n	n
N=C(N=C(N)N)N1CCc2ccccc21	n	n	n	n	n	-37
Cc1cccc(Nc2nnc(-c3ccc(C)c(S(=O)(=O)N4CCN(C)CC4)c3)c3ccccc23)c1	n	n	x	n	n	-43.8
CN(C)CCCCOc1ccc(Br)cc1Cl	n	n	n	n	n	n
CCn1c(N2CCN(C(=S)NCC(C)C)CC2)nc2ccccc21	n	n	n	n	x	n
COC(=O)c1ccc(Oc2nc(C)cc(Oc3ccccc3)n2)cc1	n	n	n	n	n	n
O=C(Nc1cccc(C(=O)N2CCN(Cc3ccccc3)CC2)c1)c1ccccc1	n	n	n	n	n	-39
CS(=O)(=O)c1cc([N+](=O)[O-])c(Sc2nc3ccccc3[nH]2)c([N+](=O)[O-])c1	n	n	-51	n	n	n
Cc1ccc(CNC(=O)C2CCN(S(=O)(=O)c3ccc(Br)s3)CC2)cc1	n	n	n	n	n	n
CCc1cc2c(=O)n(Cc3ccco3)c(SCC(=O)N(C)C3CCS(=O)(=O)C3)nc2s1 (stereo not drawn)	n	n	n	n	n	-36
CCCCn1nnnc1C1(C)CCC(=O)N1CC(F)(F)F (stereo not drawn)	x	x	n	n	x	x
C[C@H](CO)N1C[C@H](C)[C@@H](CN(C)C(=O)c2cnccn2)Oc2cc(C#CCC3CCCC3)ccc2S1(=O)=O	x	x	-61	n	x	x
COc1ccc(CNc2nc(NCc3ccc(OC)cc3)c3[nH]cnc3n2)cc1	n	n	n	56	n	n
SMILES	D1 PAM	D1 ag	DRD3 antagonist	D3 ag	ERG Ets-DNA blk	D1 antagonist
CCc1ccc(CN2CCCC(C(=O)Nc3ccccc3-c3ccc(OC)cc3)C2)o1 (stereo not drawn)	n	n	n	n	32µM	n
Cc1cc(NC(=O)COc2ccccc2C)ccc1NC(=O)c1cccs1	n	n	n	n	n	n
CCc1ccc(NC(=O)C2CCCN(S(=O)(=O)c3ccc4c(c3)CCCN4C(C)=O)C2)cc1 (stereo not drawn)	n	n	n	n	n	-32!
O=C(O)CCCC(=O)Nc1cccc2cccnc12	n	n	n	n	n	-95
N#C/C(=N/Nc1ccc(OC(F)(F)F)cc1)C(N)=S	n	40.1	n	n	n	-30.5
CCOc1ccc(N(CC(=O)Nc2cccc(F)c2)S(=O)(=O)c2c(C)noc2C)cc1	n	n	n	n	n	-34
Cc1ccc(CN2CCN(CC(=O)NC(C)CCc3ccccc3)C2=O)cc1 (stereo not drawn)	x	n	n	n	n	n
CCCS(=O)(=O)NC(=O)C1(C)CCCN(C(=O)c2cc(C)nn2C(C)(C)C)C1 (stereo not drawn)	x	x	n	n	x	x
CCCN(CCC)C(=O)CC(c1ccccc1)c1cc(Br)ccc1O (stereo not drawn)	n	n	n	n	n	n
O=C(CSc1nc2c([nH]c3ccccc32)c(=O)n1-c1ccccc1)NCC1CCCO1 (stereo not drawn)	n	n	-84	n	n	n
Cc1ccc(NC(=O)CSc2cn(CC(=O)N3CCOCC3)c3ccccc23)cc1Cl	n	n	x	n	n	n
CC(C)C[C@H]1CN=C(Nc2ccccc2)N1CCCC1CCCC1	n	40.9	-51.3	n	n	n
CCCCNC(=O)NC1C(NC(=O)NCCCC)N(C)C(=O)N1C (stereo not drawn)	x	x	n	n	n	x
COC(=O)c1[nH]c2cc(OC)ccc2c1NC(=O)CCN1CCN(c2ccccc2)CC1	n	n	-76	n	n	x
CCOc1ccc(NS(=O)(=O)c2coc(C(N)=O)c2)cc1	n	n	n	n	n	n
COc1cccc(-c2ccc(NC(=O)C3CCCN(CCCn4cccn4)C3)cc2)c1 (stereo not drawn)	n	38	n	n	n	n
NS(=O)(=O)c1ccc(S(=O)(=O)N(CCc2ccccc2)Cc2ccccn2)cc1	n	n	n	n	n	n
CC(=O)c1cn(CC(=O)Nc2ccc(C)cc2)c2ccccc12	n	n	n	n	n	x
C/C=C(\C)CN1CCN(c2ccc(C)cc2)CC1	n	n	-79	n	n	n
O=C(COc1ccc(C(=O)c2ccccc2)cc1)NCc1ccc(F)cc1	n	n	n	n	n	-38.9
CSC1=NSC2=NC(=O)/C(=C\c3cccs3)C(=N)N12	n	n	n	n	x	n
CN(C)S(=O)(=O)c1cccc(NC(=O)c2cccc(S(=O)(=O)N3CCc4ccccc43)c2)c1	n	n	n	n	n	-57
NC(=O)c1ccccc1Nc1nc2nc3ccccc3c(=O)n2cc1Br	n	n	n	n	n	n
Cc1cc(C(C)(C)C)ccc1OCCN1CCCC1	n	n	-64.3	n	n	n
